# Assay outcomes as filed in PubChem BioAssay.
# Hits are enriched below; roughly 1.9% of the tested compounds scored in any of these assays.
# PrPC surface inh – reduces human prion protein on the cell surface. 370,000 compounds, 0.43% hits. AID 720596. P04156. cell surface PrPC, TR-FRET read-out. inhibition, % at 13.8 µM; in the data active means inhibition above about 24%
# RecA splice inh – blocks M. tuberculosis RecA intein splicing; 290,000 compounds, 0.75% hits; cell-free RecA intein splicing, fluorescence; AID 2221; inhibition, % (test concentration not listed); in the data active means inhibition above about 30%
# Target sequence (P9WHJ3 whole entry, looked up, canonical isoform): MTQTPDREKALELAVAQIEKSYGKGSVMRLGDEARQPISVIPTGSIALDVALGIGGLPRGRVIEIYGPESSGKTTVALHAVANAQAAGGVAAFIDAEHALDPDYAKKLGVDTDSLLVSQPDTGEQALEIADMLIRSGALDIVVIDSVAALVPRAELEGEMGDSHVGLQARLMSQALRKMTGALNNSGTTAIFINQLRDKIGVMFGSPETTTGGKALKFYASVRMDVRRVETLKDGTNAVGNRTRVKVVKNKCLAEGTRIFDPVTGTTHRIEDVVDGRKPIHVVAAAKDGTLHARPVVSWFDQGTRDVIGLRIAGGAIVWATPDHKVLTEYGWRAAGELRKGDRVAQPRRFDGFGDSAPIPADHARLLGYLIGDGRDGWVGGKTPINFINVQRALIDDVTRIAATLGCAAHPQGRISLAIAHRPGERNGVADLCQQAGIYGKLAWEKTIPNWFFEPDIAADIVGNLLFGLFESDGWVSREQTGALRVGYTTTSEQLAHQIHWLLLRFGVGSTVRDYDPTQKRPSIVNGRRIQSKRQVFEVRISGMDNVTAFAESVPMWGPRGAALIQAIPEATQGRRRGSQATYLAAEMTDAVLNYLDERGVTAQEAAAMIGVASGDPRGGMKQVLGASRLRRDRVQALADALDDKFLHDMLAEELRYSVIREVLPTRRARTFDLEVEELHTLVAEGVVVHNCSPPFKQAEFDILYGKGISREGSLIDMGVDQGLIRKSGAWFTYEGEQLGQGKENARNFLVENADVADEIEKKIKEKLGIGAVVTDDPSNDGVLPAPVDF
# SSB-PriA inh – K. pneumoniae PriA-SSBct interaction inhibition; AlphaScreen SSBct-PriA binding, biotinylated peptide; inhibition, % at 33 µM; 430,000 compounds, 0.6% hits; in the data active means inhibition mostly above about 37%, no sharp cut-off; inactive means mostly below about 20%
# PfHsp40 rescue – restores yeast growth despite PfHsp40 toxicity | growth rescue, % at 12.5 µM | S. cerevisiae expressing PfHsp40, growth rescue, ATP luminescence | 340,000 compounds, 0.68% hits; in the data active means growth rescue above about 28%, passing the limit was not always enough;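 further: yeast W303a lacking pdr1 and pdr3 grown in galactose medium; growth measured after three days at 30 °C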
# PrP UTR inh – inhibition of PrP 5' UTR reporter expression; cell-based PrP 5' UTR mRNA reporter, plate reader; 340,000 compounds, 0.35% hits; AID 488862; inhibition, % (concentration not given with the values); in the data active means inhibition above about 52%
# BJeLR viability – kills HRASV12-expressing BJeLR cells | BJeLR (HRASV12) viability, CellTiter-Glo ATP luminescence, 48 h | inhibition, % (test concentration not listed) | 300,000 compounds, 0.17% hits; in the data active means inhibition above about 50%
# Hits are given with their value; . = inactive; / = not tested or not shown; + = active, no number.
SMILES,PrPC surface inh,RecA splice inh,SSB-PriA inh,PfHsp40 rescue,PrP UTR inh,BJeLR viability
COc1ccccc1/C=C1\SC(=O)N(CCC(=O)NCCCn2ccnc2)C1=O,.,.,.,.,.,83
O=C(O)c1ccccc1NSc1ccccc1[N+](=O)[O-],.,.,.,.,.,.
O=C(Cc1c(F)cccc1Cl)N1CCc2cnc(N3CCOCC3)nc2C1,/,/,.,/,/,/
Cc1nn2c(NCc3ccccn3)cc(C(C)C)nc2c1-c1ccccc1,.,.,.,37,.,.
O=c1c2ccccc2nc2n1CCS2(=O)=O,.,39.2,.,.,.,.
CC(C)(C)OC(=O)C[C@H]1C/C=C\C[C@H](CC(=O)NCCO)C(=O)N2CCC[C@@H]2COC1=O,.,/,/,40.8,.,/
CCn1c(C)c(/C=N/Nc2nc3ccccc3s2)c2ccccc21,.,.,/,.,.,.
COc1ccc2cc(C(=O)NCC3CCCN3c3nc4ccccc4o3)[nH]c2c1 (stereo not drawn),/,/,.,/,/,/
CC(=O)NC(c1ccc(C)cc1)c1cc([N+](=O)[O-])c2cccnc2c1O (stereo not drawn),.,.,.,221,.,.
CCOC(=O)C1CCN(C2=NC(=O)/C(=C/c3ccc(Cl)cc3)S2)CC1,.,.,.,.,.,.
COC1=C(N)C(=O)c2nc(-c3nc(C(=O)O)c(C)c(-c4ccc(OC)c(OC)c4O)c3N)ccc2C1=O,/,/,.,.,.,/
O=c1c2nnn(-c3ccc(OC(F)(F)F)cc3)c2ncn1Cc1ccc(F)cc1,/,/,.,/,/,/
Cc1cc(N2CCN(C)CC2)nc2ccc(NC(=S)NCCN3CCc4ccccc4C3)cc12,.,.,.,49,.,.
COc1ccc(NC(=O)c2cccc(N3C(=O)C4C5C=CC(C5)C4C3=O)c2)cc1Cl (stereo not drawn),.,94,.,.,.,.
COc1ccc(C(=O)Nc2cc(C)on2)c(OC)c1,.,.,.,.,.,.
O=C(CSc1ncc(-c2ccc(Cl)c(Cl)c2)n1-c1ccc(OC(F)F)cc1)N1CCCC1,/,/,38,/,/,/
CC(C)NS(=O)(=O)c1ccc(Oc2ncc(C(F)(F)F)cc2Cl)cc1,.,.,.,.,.,.
COc1ccccc1NC(=O)NC[C@H](O)c1cccn1C,/,/,.,/,/,/
O=C(O)c1cnn2ccccc12,/,/,.,/,/,/
COc1ccc(C(C)=Nn2cnnc2)cc1,/,/,.,/,/,/
CCC(C)C(=O)OCC1(c2ccc(C)cc2OC(=O)C(C)C)CO1 (stereo not drawn),.,/,.,.,.,53
CSc1cccc(Nc2ccc(S(=O)(=O)N3CCOCC3)cc2[N+](=O)[O-])c1,.,/,38.4,.,.,/
COc1ccc(-c2cc3nc(C)cc(N)n3n2)cc1,.,/,.,.,.,51
COc1ccc(NC(=O)CSc2nc3c(-c4ccccc4)c[nH]c3c(=O)n2C(C)C)c(OC)c1,/,/,.,/,/,/
COCCN1CCC(CNC(=O)C(=O)Nc2ccon2)CC1,/,/,.,/,/,/
SMILES,PrPC surface inh,RecA splice inh,SSB-PriA inh,PfHsp40 rescue,PrP UTR inh,BJeLR viability
Cc1ccc2[nH]c(=O)c(C3C(C#N)=C(N)Oc4c3ccc3cccnc43)cc2c1 (stereo not drawn),.,/,.,84,.,.
CCCc1cc(C(N)=O)c(NC(=O)c2cc(C)on2)s1,/,.,.,178,.,.
CC(NC(=O)CC1SC(=N)NC1=O)c1ccccc1 (stereo not drawn),/,/,.,/,/,/
c1ccc(-c2c(-c3ccccc3)n(Cc3ccco3)c3ncnc(NCCCn4ccnc4)c23)cc1,.,.,52,148,.,.
O=c1cc(-c2ccccc2Cl)oc2ccc([N+](=O)[O-])c(O)c12,.,.,.,.,.,.
O=[N+]([O-])c1cnc2ccccc2c1,.,.,.,.,.,.
C=C(C)COc1ccc(-c2[nH]ncc2-c2ccc(Br)cc2)c(O)c1,.,.,.,309,.,.
Cc1cc(OC(=O)c2ccccc2[N+](=O)[O-])c([N+](=O)[O-])c(=O)[nH]1,.,.,98.7,.,.,.
CCc1ccc(NSc2ccccc2[N+](=O)[O-])cc1,.,.,64.7,45.6,.,.
Nc1cc(C(=O)OCC(=O)NCCC2=CCCCC2)ccc1Cl,.,/,.,.,.,/
O=C(N/N=C/c1cccs1)c1cc(-c2ccc3ccccc3c2)n[nH]1,.,.,/,.,.,.
O=C(N1CCC(Oc2ncccc2Br)CC1)C1(c2ccccc2)CCOCC1,/,/,.,/,/,/
Cc1ccc(NC(=O)COC(=O)CCc2c[nH]c3ccccc23)cc1[N+](=O)[O-],.,.,40.0,.,.,.
O=C(N/N=C/c1coc2ccccc2c1=O)c1cc(Br)ccc1O,.,.,/,89,.,.
CCCCCCCCCCCCCCCC[n+]1ccc(/C=N/O)cc1,30.5,/,/,.,.,/
COC(=O)Cc1[nH]nc2c1C1(C(=O)N(Cc3ccc(Cl)cc3)c3ccccc31)C(C#N)=C(N)O2 (stereo not drawn),.,.,.,.,.,.
Cc1ccccc1CS(=O)(=O)c1nnc([C@H](CC(C)C)NC(=O)OC(C)(C)C)o1,.,52,.,.,.,.
Cc1csc(N2CCCC2c2nc3cc(C(F)(F)F)ccc3n2CCOCCO)n1 (stereo not drawn),.,.,47.9,.,.,.
CN1CCN(C(=O)CCCN2C(=O)/C(=C/c3cccc(Br)c3)SC2=S)CC1,.,.,.,.,.,90
COCC(C)Nc1ccc(S(=O)(=O)N2CCCC2)cc1[N+](=O)[O-] (stereo not drawn),.,.,.,.,.,.
O=C(Nc1cccc(F)c1)C(=O)NC1CC1,/,/,.,/,/,/
Cc1cc(C)c2sc(N(CCCN(C)C)C(=O)c3ccc(S(=O)(=O)N(C)Cc4ccccc4)cc3)nc2c1,.,.,49.0,.,.,.
C=CCc1cccc(/C=N/NC(=O)c2ccccc2OC)c1O,.,.,/,50,.,.
N#Cc1c(N)sc(=S)c2c1CCCC2,.,.,65,.,.,.
CCOC(=O)c1ccc(NC(=O)Cn2cc(OC)c(=O)cc2CN2CCC(C)CC2)cc1,/,/,.,/,/,/
SMILES,PrPC surface inh,RecA splice inh,SSB-PriA inh,PfHsp40 rescue,PrP UTR inh,BJeLR viability
Clc1ccc(-c2csc(-c3cccnc3)n2)s1,.,.,.,29,.,.
CC1Cc2ccccc2N1C(=S)NC(=O)c1cccc(Br)c1 (stereo not drawn),.,.,.,146,.,.
Cc1csc2nc(O)c(C(=O)NC3CCCCC3)c(=O)n12,.,.,.,164.7,.,.
COc1ccc(-n2c(-c3ccc(Br)cc3)c[n+]3c2CCc2ccccc2-3)cc1,.,.,.,.,.,.
CN(C)CCNc1cccc2sc3ccc(O)cc3c(=O)c12,.,/,/,/,/,/
O=C(N/N=C/c1cccc2cccnc12)c1ccncc1,/,/,+,/,/,/
